Screens as filed in PubChem.
Rango complex inh – prevents formation of the Rango-importin beta complex; Q14974; Rango CFP/YFP FRET sensor + importin beta, 45 min; Potency, µM (series often up to 92.2 µM), without a hit: at the top dose inhibition of complex formation; hit rate 0.031% among 340,000; calls by dose curve;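 also: potency is read from the fitted curve at half-maximal effect; 0% = DMSO wells and 100% = buffer wells lacking importin beta; nearly all actives have a fitted effect of over 15% in size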
Target sequence (Q14974 whole entry, looked up): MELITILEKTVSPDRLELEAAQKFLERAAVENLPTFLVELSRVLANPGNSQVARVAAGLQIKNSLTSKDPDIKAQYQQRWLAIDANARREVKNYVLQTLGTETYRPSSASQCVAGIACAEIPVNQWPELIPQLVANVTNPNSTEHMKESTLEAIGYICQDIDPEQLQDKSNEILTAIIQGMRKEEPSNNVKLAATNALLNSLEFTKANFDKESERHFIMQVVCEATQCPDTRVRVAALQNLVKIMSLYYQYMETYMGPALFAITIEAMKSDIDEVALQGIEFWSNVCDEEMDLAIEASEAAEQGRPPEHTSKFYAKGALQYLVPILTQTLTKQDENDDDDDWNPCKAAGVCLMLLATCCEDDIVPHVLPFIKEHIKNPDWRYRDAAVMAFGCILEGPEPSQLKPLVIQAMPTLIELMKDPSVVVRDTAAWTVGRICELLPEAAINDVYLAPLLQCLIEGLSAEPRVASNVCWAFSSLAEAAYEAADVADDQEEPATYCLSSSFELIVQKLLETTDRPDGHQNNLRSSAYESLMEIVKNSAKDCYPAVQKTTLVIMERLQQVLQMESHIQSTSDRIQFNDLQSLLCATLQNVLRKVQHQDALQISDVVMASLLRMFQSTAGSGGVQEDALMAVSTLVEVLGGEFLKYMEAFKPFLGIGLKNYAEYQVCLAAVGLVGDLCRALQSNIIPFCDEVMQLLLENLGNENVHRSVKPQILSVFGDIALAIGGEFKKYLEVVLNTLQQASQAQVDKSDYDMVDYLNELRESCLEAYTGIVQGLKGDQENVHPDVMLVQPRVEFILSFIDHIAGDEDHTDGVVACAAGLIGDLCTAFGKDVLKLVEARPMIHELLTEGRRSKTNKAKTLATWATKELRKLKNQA
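FRET biosensor Rango (snurportin 1 IBB between N-terminal EYFP and C-terminal Cerulean), 50 nM in PBS/1 mM DTT/0.02% Tween-20/0.1% BSA, preincubated 5 min RT with compound; 0.125 microM importin beta added, 45 min RT, CFP/YFP FRET ratio read.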
VDR inhibitor – vitamin D3 receptor (human) inhibition. P11473. VDR-SRC2-3 peptide fluorescence polarization, 2 h. Potency, µM, without a hit: max response, negative = inhibition, hits mostly inhibitors. hit rate 0.93% among 400,000. AID 504847; also: potency is read from the fitted curve at half-maximal effect; % is scaled to controls: 0 for no effect and ±100 for the full control effect
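FP read-out; VDR + SRC2-3 coactivator peptide; 23 nl compound by pintool; 2 h RT incubation; reagents held at 4 deg C, protected from light.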
PI5P4K alpha inh – blocks human PI5P4K alpha kinase activity; P48426; PI5P4Kalpha enzyme, ADP-Glo luminescence, 60 min; stronger effect = lower value; max response, %; hit rate 1.2% among 330,000; AID 652105; active = max response of -50% or lower; inconclusive = between -30% and -50%; inactive = -30% or higher; also: value at the top dose of about 77 µM; % is scaled to controls: 0 for no effect and ±100 for the full control effect
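Single end-point luminescence (ADP-Glo) quantified ADP from PI5P4Kalpha turnover; ATP 5 microM final, 1 h at RT, 0.1% CHAPS and 0.28 mM EGTA in HEPES pH 7.4.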
Rango release inh – inhibition of RanGTP-driven Rango-importin beta dissociation; hit rate 0.071% among 340,000; O95149+P62826; Potency, µM (top dose mostly 46.1 µM), without a hit: at the highest dose activity change, negative = inhibition; AID 540253; Biochemical FRET Rango-importin beta, RanGTP-induced dissociation; calls by dose curve; also: potency is read from the fitted curve at half-maximal effect; % of control where 0% means no effect; nearly all actives have a fitted effect of over 45% in size
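Rango/importin beta premix (0.1/0.25 uM final), PBS + 1 mM DTT + 0.02% Tween-20 + 0.1% BSA; cpd 5 min RT; FRET pre-read; + RanGTP-RCC1 (0.6 uM Ran, 2 mM GTP, 0.2 uM RCC1); 45 min RT; FRET post-read, ex 430, em 486/530 nm.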
PLK1 PBD block – PLK1 (human) polo-box domain binding inhibition; Plk1 PBD binding of FITC phosphopeptide, fluorescence polarization; P53350; hit rate 2.8% among 360,000; Potency, µM, without a hit: max response, negative = inhibition, actives largely listed as inhibitors; also: potency is read from the fitted curve at half-maximal effect; series mostly up to about 57 µM; % is scaled to controls: 0 for no effect and ±100 for the full control effect; nearly all actives have a fitted effect of over 65% in size
KAT2A inh – GCN5L2 (KAT2A) acetyltransferase inhibition; hit rate 0.21% among 390,000; AID 504327; Potency, µM (doses to about 58.9 µM), without a hit: top-dose activity change, negative = inhibition, usual class: inhibitors; GCN5L2 HAT assay, ThioGlo1 CoA-SH fluorescence; also: potency is read from the fitted curve at half-maximal effect; % is scaled to controls: 0 for no effect and ±100 for the full control effect
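GCN5L2 (20nM final) in 50mM HEPES, 0.1mM EDTA pH 7.5, 0.01% Tween-20 was preincubated 15 min at room temperature with compound, then given ThioGlo1 (50uM), H3(1-25) peptide (75uM) and acetyl-CoA (70uM); CoA-thiol fluorescence (Ex340/Em540) was read at 0 and 20 min.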
TbPYK confirm – confirmation of Trypanosoma brucei pyruvate kinase inhibitors; shares compounds with PLK1 PBD block; recombinant TbPYK, Kinase-Glo ATP luminescence; Potency, µM (doses to about 76.9 µM), for inactives: at the top dose activity change, negative = inhibition, most hits filed as inhibitors; hit rate 67% among 890; AID 720569; also: potency is read from the fitted curve at half-maximal effect; % is scaled to controls: 0 for no effect and ±100 for the full control effect; nearly all actives have a fitted effect of over 70% in size
TbPYK orthogonal – orthogonal confirmation of Trypanosoma brucei pyruvate kinase inhibitors; shares compounds with PLK1 PBD block; recombinant TbPYK, ADP-Glo luminescence, 60 min; Potency, µM (doses to about 76.9 µM), for inactives: at the top dose activity change, negative = inhibition, hits mostly inhibitors; hit rate 62% among 890; AID 720584; also: potency is read from the fitted curve at half-maximal effect; % is scaled to controls: 0 for no effect and ±100 for the full control effect; nearly all actives have a fitted effect of over 75% in size
* marks the source's active call; other numbers are inactive results; [ ] = another dose, or the depositor's remark. Rows were chosen to be rich in hits. Some 3.6% of all compounds tested hit in one or more screens of this group. Unless noted, calls follow the shape of the dose curve; as a rule, active = well fitted curve in the direction sought with a large enough effect; inconclusive = small, poorly fitted or top-dose-only effect, or another doubt; inactive = no such curve, though single readings can be large; an effect the other way counts as inactive or inconclusive.

Screening Cn1cccc1/C=C1\C(=O)NC(=O)N(CCC2=CCCCC2)C1=O returned Rango complex inh 0%, VDR inhibitor 0%, PI5P4K alpha inh -21, Rango release inh -14%, PLK1 PBD block -12% and KAT2A inh 40%.
`COc1ccc(N2C(=O)/C(=C/c3ccc(N(C)C)o3)C(=O)NC2=S)cc1` gave Rango complex inh 14%, VDR inhibitor 0%, PI5P4K alpha inh 0, Rango release inh -11%, PLK1 PBD block 106%, KAT2A inh -7%, TbPYK confirm inconclusive and TbPYK orthogonal inconclusive.
For Cn1cccc1C(=O)OCC(=O)NCc1cccs1 the results were Rango complex inh -4%, VDR inhibitor inconclusive, PI5P4K alpha inh -6, Rango release inh 5%, PLK1 PBD block 0% and KAT2A inh -4%.
Screening Nc1c2c(nc3ccccc13)CCN(Cc1ccccc1)C2 returned Rango complex inh inconclusive, VDR inhibitor -3%, PI5P4K alpha inh -12, Rango release inh inconclusive, PLK1 PBD block inconclusive and KAT2A inh -3%.
O=C1NC(=O)N(c2ccccc2)C(=O)/C1=C/c1ccoc1 was read as Rango complex inh inconclusive, VDR inhibitor -4%, PI5P4K alpha inh inconclusive, Rango release inh inconclusive, PLK1 PBD block 5.3µM*, KAT2A inh 1%, TbPYK confirm inconclusive and TbPYK orthogonal -28%.
`O=C1NC(=O)C(=Cc2ccc(N3CCN(C(=O)c4ccccc4)CC3)c([N+](=O)[O-])c2)C(=O)N1` gave Rango complex inh 1%, VDR inhibitor 50µM*, PI5P4K alpha inh -62*, Rango release inh 1%, PLK1 PBD block 6.7µM*, KAT2A inh -11%, TbPYK confirm 32µM* and TbPYK orthogonal 35µM*.
O=C(O)CCn1cc(C=C2C(=O)NC(=S)NC2=O)c(-c2cc3ccccc3oc2=O)n1 was read as Rango complex inh 3%, VDR inhibitor inconclusive, PI5P4K alpha inh -71*, Rango release inh -11%, PLK1 PBD block 11µM*, KAT2A inh 1%, TbPYK confirm 5.6µM* and TbPYK orthogonal 10µM*.
For COc1cccc(N2C(=O)/C(=C/c3ccc(C)o3)C(=O)NC2=S)c1 the results were Rango complex inh 0%, VDR inhibitor inconclusive, PI5P4K alpha inh -59*, Rango release inh -16%, PLK1 PBD block 2.7µM*, KAT2A inh -20%, TbPYK confirm 16µM* and TbPYK orthogonal 28µM*.
`Cc1ccc(N2C(=O)NC(=O)/C(=C\c3ccsc3)C2=O)cc1C` gave KAT2A inh 7%.
`COc1ccc(N2C(=O)/C(=C/c3cccs3)C(=O)NC2=S)cc1` gave Rango complex inh inconclusive, VDR inhibitor -2%, PI5P4K alpha inh -96*, Rango release inh -28%, PLK1 PBD block 2.1µM*, KAT2A inh -11%, TbPYK confirm 16µM* and TbPYK orthogonal 25µM*.
Screening COc1cccc(N2C(=O)NC(=O)/C(=C/c3ccc([N+](=O)[O-])s3)C2=O)c1 returned Rango complex inh inconclusive, VDR inhibitor inconclusive, PI5P4K alpha inh inconclusive, Rango release inh -18%, PLK1 PBD block 3µM*, KAT2A inh -5%, TbPYK confirm 13µM* and TbPYK orthogonal 18µM*.
`CCC(=O)CCCCC[C@@H]1NC(=O)[C@H]2CCCCN2C(=O)[C@H]([C@@H](C)CC)NC(=O)[C@H](Cc2cn(OC)c3ccccc23)NC1=O` gave VDR inhibitor inconclusive and KAT2A inh -22%.
Screening Cc1cccc2c1=NC(=O)/C(=C/c1c(O)[nH]c(=O)[nH]c1=O)C=2 returned Rango complex inh 4%, VDR inhibitor inconclusive, PI5P4K alpha inh -54*, Rango release inh -6%, PLK1 PBD block 7.5µM*, KAT2A inh -6%, TbPYK confirm 25µM* and TbPYK orthogonal inconclusive.
For CCc1ccc(N2C(=O)NC(=O)/C(=C/c3cccn3CCOc3ccc(C)cc3)C2=O)cc1 the results were Rango complex inh inconclusive, VDR inhibitor 17%, PI5P4K alpha inh -24, Rango release inh -5%, PLK1 PBD block -10% and KAT2A inh 28%.
`O=C1NC(=O)N(c2ccc(Cl)cc2)C(=O)/C1=C/c1coc2ccc(O)cc2c1=O` gave Rango complex inh inconclusive, VDR inhibitor inconclusive, PI5P4K alpha inh -58*, Rango release inh 8%, PLK1 PBD block 7.5µM*, KAT2A inh -2%, TbPYK confirm inconclusive and TbPYK orthogonal inconclusive.
COC(=O)C(O)(c1c[nH]c2ccccc12)C(F)(F)F (stereo not given) was read as Rango complex inh 0%, VDR inhibitor 7%, PI5P4K alpha inh 0, Rango release inh 0%, PLK1 PBD block -1% and KAT2A inh -8%.
For CC(C)Cc1[nH]c(=O)c(C#N)c2c1CCC2 the results were Rango complex inh 2%, VDR inhibitor -2%, PI5P4K alpha inh 4, Rango release inh -15%, PLK1 PBD block -3% and KAT2A inh 1%.
Screening O=C(O)c1ccccc1SCC(=O)N1c2ccccc2Sc2ccccc21 returned Rango complex inh -5%, VDR inhibitor -19%, PI5P4K alpha inh -3, Rango release inh inconclusive, PLK1 PBD block -15% and KAT2A inh -23%.
Screening O=C1NC(=O)N(c2ccc(F)cc2)C(=O)/C1=C/c1ccc(N2CCOCC2)cc1 returned Rango complex inh 1%, VDR inhibitor -25%, PI5P4K alpha inh -20, Rango release inh -12%, PLK1 PBD block 12µM*, KAT2A inh -6%, TbPYK confirm inconclusive and TbPYK orthogonal inconclusive.
For CC1CC(OP(O)(=S)c2ccc(N(C)C)cc2NC(=O)c2cccs2)CC(C)(C)C1 (stereo not given) the results were Rango complex inh 0%, VDR inhibitor 45µM*, PI5P4K alpha inh -18, Rango release inh -4%, PLK1 PBD block 6µM*, KAT2A inh -29%, TbPYK confirm 28µM* and TbPYK orthogonal 28µM*.
`C=CCN1C(=O)NC(=O)/C(=C\c2ccc(-c3ccccc3[N+](=O)[O-])o2)C1=O` gave Rango complex inh 0%, VDR inhibitor 18µM*, PI5P4K alpha inh -53*, Rango release inh -8%, PLK1 PBD block 1.5µM*, KAT2A inh -11%, TbPYK confirm 10µM* and TbPYK orthogonal 25µM*.
`COc1ccc(N2C(=O)NC(=O)/C(=C\c3ccc([N+](=O)[O-])s3)C2=O)cc1` gave Rango complex inh inconclusive, VDR inhibitor 71µM*, PI5P4K alpha inh -63*, Rango release inh inconclusive, PLK1 PBD block 2.7µM*, KAT2A inh -20%, TbPYK confirm 7.9µM* and TbPYK orthogonal 16µM*.
